Compound activity deposited in PubChem by National Center for Advancing Translational Sciences (NCATS).
Shiga inhibitor: Shiga toxin inhibition | 290,000 compounds, 9.2% hits | inhibition, % at 38.7 µM | Vero cells, Shiga toxin protein synthesis inhibition reporter | AID 2315; in the data active = inhibition mostly above about 28%, no sharp cut-off; inactive = mostly below about 43%
Cycloheximide cs: counter-screen hit for Shiga toxin inhibitors, cycloheximide. 300,000 compounds, 12% hits. max response, %. cell reporter, cycloheximide protein synthesis inhibition counterscreen; in the data active = max response mostly above about 13%, no sharp cut-off; inactive = mostly below about 14%; note: read at 38.3 µM for the half of the compounds with a filed dose
NS1 inh: blocks influenza NS1 protein function; Potency, µM (series often up to 46.1 µM); 270,000 compounds, 0.4% hits; note: actives are rising curves; nearly all actives have a fitted effect of over 50% in size
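Read-out: OD600 growth recovery of NS1-expressing budding yeast. Cells grown overnight at 30C in -URA glucose medium, washed, resuspended and diluted 1:100 in 2% galactose assay medium, pH 6.0. Same strain lacking NS1 served as positive control.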
SARS PLP yeast: SARS-CoV PLP inhibition in yeast; 330,000 compounds, 0.19% hits; S. cerevisiae expressing SARS-CoV PLpro, growth rescue; Potency, µM (series often up to 32.9 µM), actives largely listed as activators; note: nearly all actives have a fitted effect of over 55% in size
Numbers stand for hits; – = inactive; ? = inconclusive; · = no result given; + = active, no number; ! = repeats disagree. Rows were chosen to be rich in hits. Some 12% of all compounds tested hit in one or more screens of this group. Unless noted, calls come from the whole dose curve.

SMILES	Shiga inhibitor	Cycloheximide cs	NS1 inh	SARS PLP yeast
Cc1cc(C)c(C(=O)CSc2nnc(N)s2)c(C)c1	–	–	–	–
Cc1ccc(C(=O)N[C@H](C(=O)OCC(=O)c2ccc[nH]2)C(C)C)cc1	–	–	–	–
COc1ccc(Cl)cc1NC(=O)C1CCCN(S(C)(=O)=O)C1 (stereo not given)	–	–	–	–
COCCN=C1NN=C(c2ccc(C)c([N+](=O)[O-])c2)CS1	63.1	46.7	·	–
COc1ccccc1C(=O)NCc1ccc(-c2nc3ccccc3s2)cc1	57.6	40.6	–	–
CCOC(=O)c1cnn(-c2ccccn2)c1N	99.2	63.4	–	–
CCOc1ccc(NC(=O)CN(C)C(=O)c2ccccc2-n2cnnn2)cc1OCC	·	·	·	–
O=C(Cc1ccccc1)Nc1nc(=O)c2ccccc2s1	–	–	–	?
COc1ccc(CNC(=S)NCc2ccc(OC)cc2)cc1	–	–	–	–
CCOc1ccccc1NC(=O)CSc1ncnc2c1oc1ccccc12	–	23	–	–
O=c1c2oc3ccccc3c2ncn1Cc1ccccc1Cl	–	–	–	·
Cc1cc(-c2ccc(Cl)cc2Cl)c(C#N)c(=O)[nH]1	44	21	–	–
O=C1c2ccccc2-n2c1nc1ccccc1c2=O	52!	–	–	–
CC(NS(=O)(=O)c1ccc(CCC(=O)NCc2cccnc2)cc1)c1ccccc1 (stereo not given)	–	–	–	–
CCN(CC)S(=O)(=O)c1ccc(N2CCN(S(=O)(=O)c3ccccc3)CC2)nc1	–	–	–	–
COCC(=O)N(Cc1cc2cc(C)ccc2[nH]c1=O)c1ccccc1	–	12	–	–
Cc1ccccc1Nc1nc(NCc2ccco2)c2ccccc2n1	–	19	·	–
O=C(COC(=O)c1ccc(Cl)nc1)c1ccc2c(c1)OCCO2	100	44	·	–
O=C(NC(=S)NC1CCCC1)c1ccccc1	67	43	–	–
Cc1nnc(SCc2ccc(Cl)c(Cl)c2)s1	–	14	–	–
Cc1occc1C(=O)Nc1ccc(Br)cc1F	52.2	50.9	–	–
Cc1cc(=O)oc2cc(NC(=O)Cc3ccccc3[N+](=O)[O-])ccc12	–	–	–	–
CCOC(=O)C1=C(COC(=O)c2cc(OC)c(OC)cc2[N+](=O)[O-])NC(=O)NC1C (stereo not given)	·	·	·	–
N/C(=N\OC(=O)CC1CCCCC1)c1ccc(Br)cc1	–	–	–	–
O=C(CO)N/N=C/c1ccccc1F	–	–	–	–
SMILES	Shiga inhibitor	Cycloheximide cs	NS1 inh	SARS PLP yeast
Cc1ccc(-c2nc(C)c(C(=O)O)s2)cc1	–	21	–	–
COc1ccc(NC(=O)COc2cccnc2[N+](=O)[O-])cc1OC	–	–	·	–
O=C(COC(=O)c1ccc(OC(F)F)cc1)NCCC1=CCCCC1	·	·	·	–
CCn1c(CNc2cccc(C(F)(F)F)c2)n[nH]c1=S	–	–	–	–
CC(C(=O)c1c[nH]c(C(=O)N=CN(C)C)c1)c1ncc(C(F)(F)F)cc1Cl (stereo not given)	–	–	·	–
COc1ccccc1-c1ccc(SCc2ccccc2)nn1	76.5	37.9	·	–
COc1ccccc1/C=C/C(=O)Nc1ccc2c(c1)OCCO2	99	56	–	–
CCOc1ccc(NS(=O)(=O)c2ccc(C(=O)NCC(c3ccco3)N(C)C)cc2)cc1 (stereo not given)	·	·	·	–
O=C(Nc1ccc2c(c1)OCO2)c1cc2nc(C3CC3)cc(C(F)(F)F)n2n1	–	12	–	–
CC1CCN(C(=O)c2cc3ccccc3c(=O)o2)CC1	44	–	–	–
O=C(COc1ccc2ccccc2c1)Nc1ccncc1	27	27	–	–
O=C(Nc1cccc2c1CCCC2)c1ccccc1F	–	22	–	–
CC(=O)OC1C2CCC1C(N1CCCCC1)CC2 (stereo not given)	–	–	·	–
OCCC1CN(Cc2cc3c(cc2Cl)OCO3)CCN1Cc1ccccc1 (stereo not given)	–	–	–	–
Cc1ccc(C(=O)NNC(=O)C(NC(=O)c2cccc(C)c2)C(C)C)cc1 (stereo not given)	·	·	·	–
Brc1cccc(-c2nnc(-c3ccccc3)o2)c1	55.2	27.0	–	–
CCc1ccc(CN(C)C(=O)CCc2nnc(CCc3cccc(OC)c3)o2)nc1	–	–	–	–
Cc1c(C(=O)NC(=S)Nc2ccc(N3CCOCC3)cc2)cccc1[N+](=O)[O-]	43.2	9.8	·	–
COc1cc(Cl)c(C)cc1NC(=O)CN(C)Cc1cccc(OC)c1OC	–	–	–	–
O=C(Nc1ccc(Cl)cc1)NC1CCCC1Cc1ccco1 (stereo not given)	47.1	40.6	–	–
CCC(=O)Nc1ccc(C(=O)NNC(=O)C2CCCCC2)cc1	–	–	–	–
CC(C)OCCCN1CN(S(=O)(=O)c2ccc(Cl)cc2)c2nc3ccccc3nc21	–	17.5	–	–
Cc1cccc(N(CC(=O)NC2CCCCC2)C(=O)c2c(C)noc2C)c1	–	–	–	–
Nn1c(SCC(=O)NC2CCCCC2)nnc1-c1ccccc1F	·	·	·	–
CN1CCN(c2ccc(NC(=O)c3ccc4c(c3)OCO4)cc2)CC1	71.9	41.8	–	–
SMILES	Shiga inhibitor	Cycloheximide cs	NS1 inh	SARS PLP yeast
COC(=O)c1ccc(OCC(=O)c2cccc(OC)c2)cc1	65	43	–	–
OC1(c2cccc(C(F)(F)F)c2)CCN(Cc2nc(-c3cnccn3)no2)CC1	–	–	–	–
c1ccc(NCc2ccccn2)cc1	94.9	18.4	–	–
O=C(/C=C/Nc1cccc([N+](=O)[O-])c1)c1cccs1	89	32	–	–
CCCCOc1ccc(C(=S)N2CCC(C(N)=O)CC2)cc1	104.8	38.4	·	–
CCN1CCN(CC(=O)Nc2cccc(C)c2C)C(=O)C1=O	–	–	–	–
COc1ccc2[nH]c3c(NCCCOC(C)C)ncnc3c2c1	–	44	–	–
COc1cccc(NC(=O)CCN2C(=O)c3ccccc3S2(=O)=O)c1	–	14.5	–	–
CN(C(=O)COC(=O)c1cccc(S(=O)(=O)N(C)c2ccccc2)c1)C1CCCCC1	·	·	·	–
COc1cc(OC)cc(C(=O)Nc2ccc(CN3CCCCC3)cc2)c1	–	–	–	–
CCC1(c2ccc(F)cc2)NC(=O)N(CC(=O)Nc2ccc(C)c(S(=O)(=O)N3CCOCC3)c2)C1=O (stereo not given)	–	–	–	–
Cc1nc2ccccc2c(=O)n1NC(=O)C1CC1	–	–	–	–
CC(Nc1ccc(Br)cc1)C(=O)N/N=C/c1ccccc1OCc1ccccc1 (stereo not given)	–	–	–	–
CCC1CCCCN1S(=O)(=O)c1ccc(NC(=O)C2CCCO2)cc1 (stereo not given)	–	–	–	–
CC(Cc1ccccn1)NC(=O)c1ccc(OC2CCN(CCc3ccccc3)CC2)cc1 (stereo not given)	47	29	–	–
O=C1c2ccccc2[C@@H]2C[C@@H](O)[C@H](Nc3cccc4ccccc34)CCN12	·	·	·	–
COC(=O)c1ccc(CC(=O)c2c(C)cc(O)cc2O)o1	–	–	–	–
CCOC(=O)c1sc2nc3c(cc2c1N)COC(C(C)C)C3 (stereo not given)	157	57	–	–
Cc1c(C(=O)Nc2ccc3c(c2)OCCO3)sc2ncnc(N3CCCCC3C)c12 (stereo not given)	–	–	–	–
